Shown are actives, neighbours in structure and some others; about 22% of the full set was active somewhere.
CYP2C9 act – human CYP2C9 activators, primary screen, biochemical, luminescence; Cytochrome P450 2C9 (Homo sapiens), P11712; recombinant CYP2C9, luciferin-H conversion; hits give high values; factor 1 = untreated enzyme, 0 = blocked; activation factor at 5 µM; 96,000 compounds, 1.4% hits; AID 1024, 2008;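 active means activation factor of 2 or more for CYP2C9 at a 5 µM dose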
CYP2C19 inh – blockers of cytochrome P450 2C19 activity – biochemical, luminescence, ADME assay, primary screen. P33261. 96,000 compounds, 21% hits. CYP2C19 Supersomes, luciferin-H EGE luminescence, 30 min. AID 778, 2007. inhibition, % at 5 µM;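 active means CYP2C19 inhibition above a set limit at 5 µM in the primary screen, cut at about 50% in these data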
Target sequence (P33261 whole entry, looked up): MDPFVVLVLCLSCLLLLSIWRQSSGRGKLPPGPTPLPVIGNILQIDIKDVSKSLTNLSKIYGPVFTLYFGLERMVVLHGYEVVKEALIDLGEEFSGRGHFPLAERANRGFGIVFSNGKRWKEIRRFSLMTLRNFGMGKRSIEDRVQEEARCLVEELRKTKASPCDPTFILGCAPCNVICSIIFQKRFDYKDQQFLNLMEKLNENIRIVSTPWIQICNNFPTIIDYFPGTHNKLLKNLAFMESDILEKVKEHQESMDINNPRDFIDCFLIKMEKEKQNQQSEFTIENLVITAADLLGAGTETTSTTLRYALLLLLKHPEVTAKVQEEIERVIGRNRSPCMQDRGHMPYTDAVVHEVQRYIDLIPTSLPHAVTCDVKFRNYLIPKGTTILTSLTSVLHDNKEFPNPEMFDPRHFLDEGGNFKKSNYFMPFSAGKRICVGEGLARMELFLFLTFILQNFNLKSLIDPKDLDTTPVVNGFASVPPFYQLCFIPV
CYP2C19 activ – human CYP2C19 activators, primary screen, biochemical, luminescence; recombinant CYP2C19, luciferin-H EGE luminescence; hits give high values; 0 = fully inhibited enzyme, 1 = untreated enzyme; activation factor at 5 µM; 96,000 tested, under 10 active;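 active means activation factor of at least 2 at 5 µM in the primary screen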
CYP2C9 inh – blockers of cytochrome P450 2C9 activity – biochemical, luminescence, ADME assay, primary screen. CYP2C9 Supersomes, luciferin-H conversion. inhibition, % at 5 µM. 96,000 compounds, 20% hits. AID 777, 2007;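 active means blocking of liver enzyme CYP2C9 beyond about 50% at 5 µM, limit read from the data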
Measles CPE – compounds protecting cells from measles virus cytopathic effect, primary screen, measles RdRp inhibitor project, single point, MLSMR library, absorbance; Measles virus-infected cells, CPE protection; protection (pct of control), % at 4 µM; 140,000 compounds, 1.5% hits; AID 841, 2007; in the data active means protection mostly above about 24%, no sharp cut-off; inactive means mostly below about 26%
Large screens that a line does not name were inactive.

Cc1nc2ccccc2c(=O)n1CCCO	none
COC(=O)c1cc(OC)c(OC)cc1NC(=S)N1CCC(C(N)=O)CC1	none
CN(C)/C=C(\C#N)C(=O)Nc1ccc(F)cc1	none
Cc1ccc(C(=O)CC2(O)C(=O)N(CN3CCOCC3)c3ccccc32)cc1 (stereo not drawn)	CYP2C19 inh 54.5
O=C(NCc1ccc2c(c1)OCO2)c1cccc(F)c1	CYP2C19 inh 99, CYP2C9 inh 66
C=CCSC1=C(C#N)C(c2ccccc2OC)CC(=O)N1 (stereo not drawn)	none
CS(=O)(=O)N(CC(=O)Nc1cc(Cl)ccc1Cl)c1ccccc1Cl	CYP2C19 inh 95.6, CYP2C9 inh 77.1
CCOC(=O)c1c(NC(=O)c2ccc(N3C(=O)C4C5C=CC(C5)C4C3=O)cc2)sc2c1CCCC2 (stereo not drawn)	CYP2C9 inh 66
COc1ccc(Cl)cc1C(=O)Nc1ccc2c(c1)OCO2	CYP2C9 act 3.3, CYP2C19 inh 59
O=C(Nc1cc(C(F)(F)F)ccc1N1CCOCC1)c1c(F)c(F)c(F)c(F)c1F	none
CCc1c(C)nc2c(C#N)c[nH]n2c1=O	none
CCOC(=O)COc1ccc(S(=O)(=O)Nc2ccc3c(c2)OCO3)cc1	CYP2C19 inh 86.4, CYP2C9 inh 67.2
COc1ccc(C)cc1NC(=O)C1CCCN1S(=O)(=O)c1ccc2c(c1)CCC(=O)N2 (stereo not drawn)	none
Cc1sc2nc(SCC(=O)NCc3ccco3)n(Cc3ccccc3)c(=O)c2c1C	CYP2C9 inh 59.3
COc1ccc(Cl)cc1NC(=O)CN(C)C1CCCCC1	CYP2C9 act 2.3, CYP2C19 inh 86.0
N#Cc1c(-c2ccc(Br)cc2)cc(-c2cccnc2)nc1N	none (no result: CYP2C9 act, CYP2C19 inh, CYP2C19 activ, CYP2C9 inh)
COc1ccc(NS(=O)(=O)c2cccs2)c(OC)c1	CYP2C19 inh 55
CCc1ccc(NC2=CC(=O)CC(c3ccco3)C2)cc1 (stereo not drawn)	CYP2C19 inh 54, CYP2C9 inh 53
COc1ccc(C2CC(c3ccccc3C)n3nc(N)nc3N2)cc1 (stereo not drawn)	CYP2C19 inh 57
C=CCn1c(CCNC(=O)c2ccc(Cl)c(Cl)c2)nnc1SCCOc1ccc(OC)cc1	CYP2C9 inh 60
COC(=O)c1ccc(OCC(O)CN2C(=O)NC(C)(C)C2=O)cc1 (stereo not drawn)	none
O=C(CCNS(=O)(=O)c1cccc2nsnc12)NCCc1ccccc1	CYP2C19 inh 52
O=C(O)CCc1ccc(-c2ccc(Br)cc2)n1CC(=O)O	none
CC1(C)C(c2ccccc2)=[N+]([O-])C2(CCCCC2=O)N1O (stereo not drawn)	none (no result: CYP2C9 act, CYP2C19 inh, CYP2C19 activ, CYP2C9 inh)
CC(=O)c1ccc(N2CCN(C(=O)c3cc(-c4ccc5c(c4)OCO5)nc4ccccc34)CC2)cc1	CYP2C9 inh 62.5
Cc1onc(-c2ccccc2)c1C(=O)NCc1ccc2c(c1)OCO2	CYP2C19 inh 92, CYP2C9 inh 57
Cc1ccc(CC(=O)Nc2ccccc2-c2ccccc2)cc1C	none (no result: CYP2C9 act, CYP2C19 inh, CYP2C19 activ, CYP2C9 inh)
Cc1cc(Br)ccc1NC(=O)CNC(=O)CN1C(=O)NC2(CCCCCC2)C1=O	none
Cn1c(=O)c2c(ncn2CC(O)CNc2ccc(Br)cc2)n(C)c1=O (stereo not drawn)	CYP2C19 inh 74.6
COc1ccc(-n2nnnc2-c2cccnc2)cc1	CYP2C19 inh 55
CCCN=C(C)C1=C(O)c2ccccc2C1=O	none (no result: CYP2C9 act, CYP2C19 inh, CYP2C19 activ, CYP2C9 inh)
CCCCOc1ccc(/C=C/C(=O)Nc2ccc(C(N)=O)cc2)cc1	none (no result: CYP2C9 act, CYP2C19 inh, CYP2C19 activ, CYP2C9 inh)
CCN(Cc1ccccc1)S(=O)(=O)c1cc(C(=O)NC(C)C2CC3CCC2C3)ccc1OC (stereo not drawn)	none (no result: CYP2C9 act, CYP2C19 inh, CYP2C19 activ, CYP2C9 inh)
CCCn1c(=O)c2ccccc2n2c(SCC(=O)NCc3cccs3)nnc12	none
c1ccc(CNn2nnnc2-c2ccccc2)cc1	CYP2C19 inh 68
CC(C)(C)SCCNS(=O)(=O)c1ccccc1	none
O=C(c1ccc(Br)o1)N1CCN(Cc2ccc3c(c2)OCO3)CC1	CYP2C19 inh 90, CYP2C9 inh 62
N#Cc1ccccc1Cn1c(-c2cscn2)nc2ccccc21	CYP2C19 inh 50
OCCNc1nc(C2CC2)nc2c1nnn2Cc1ccccc1Cl	CYP2C19 inh 81.7, CYP2C9 inh 60.4
COc1ccc(S(=O)(=O)NC2CCCCC2)c(C)c1C	CYP2C19 inh 96

Bioassay records deposited in PubChem by several laboratories.
